rCAG binder: binders of r(CAG) RNA repeats, primary screen, biochemical, fluorescence; actives 1.3% (n = 370,000); AID 651821, 2012; inhibition, % at 3 µM; r(CAG) RNA repeat, TO-PRO-1 dye displacement fluorescence;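 active means inhibition above the plate cutoff, the mean of all test compounds on that plate plus 3 SD, cut at about 35% in these data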;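 further: 0% = DMSO alone and 100% = 100 µM mitoxantrone as full dye displacement; higher means more dye released from RNA so lower well fluorescence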
ADAM10 inh: human ADAM10 inhibitors, primary screen, biochemical, QFRET, HTS | Disintegrin and metalloproteinase domain-containing protein 10 (Homo sapiens), O14672 | AID 720582, 2013 | inhibition, % at 7 µM | actives 0.62% (n = 370,000) | recombinant ADAM10, EDANS/DABCYL FRET peptide cleavage, 3 h;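 active means inhibition above a per-campaign cutoff equal to the mean of compounds falling between control-based bounds plus 3 SD, cut at about 20% in these data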;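 further: 0% = DMSO wells while the 100% control is not disclosed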
Target sequence (O14672 214-748 limits assumed): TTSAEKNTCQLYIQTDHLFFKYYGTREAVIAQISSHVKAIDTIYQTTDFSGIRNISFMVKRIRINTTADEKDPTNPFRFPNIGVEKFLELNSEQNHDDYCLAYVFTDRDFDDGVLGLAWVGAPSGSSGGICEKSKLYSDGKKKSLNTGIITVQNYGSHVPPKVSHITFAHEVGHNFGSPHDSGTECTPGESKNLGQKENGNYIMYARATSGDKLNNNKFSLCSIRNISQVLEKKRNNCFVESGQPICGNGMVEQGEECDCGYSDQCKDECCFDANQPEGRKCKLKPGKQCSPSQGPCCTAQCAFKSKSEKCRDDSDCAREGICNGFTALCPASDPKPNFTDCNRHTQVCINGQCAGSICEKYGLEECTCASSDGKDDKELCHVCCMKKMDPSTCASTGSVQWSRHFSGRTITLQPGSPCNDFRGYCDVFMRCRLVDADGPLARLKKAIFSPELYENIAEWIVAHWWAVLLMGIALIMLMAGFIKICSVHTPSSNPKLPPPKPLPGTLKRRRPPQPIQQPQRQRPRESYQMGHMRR
KLK7 zymogen act: proKLK7 zymogen activators, primary screen, biochemical, fluorescence intensity. Kallikrein-7 (Homo sapiens), P49862. purified proKLK7, EDANS-DABCYL substrate fluorescence; 100% is mature enzyme control, 0% vehicle. activation, % at 7 µM. actives 0.9% (n = 370,000);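 active means activation above the mean of all tested compounds plus 3 SD, computed per campaign excluding outliers beyond control limits, cut at about 13% in these data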
ADAM17 inh: ADAM17 inhibitors, primary screen, biochemical, QFRET. inhibition, % at 6.95 µM. Disintegrin and metalloproteinase domain-containing protein 17 (Homo sapiens), P78536. recombinant ADAM17, EDANS/DABCYL FRET peptide cleavage. actives 0.83% (n = 370,000);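 active means inhibition above the mean of compounds lying between control limits plus 3 SD, set per campaign, cut at about 8.5% in these data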;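 further: 0% = DMSO-only wells as the low control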
DSG3 Ab inh: inhibitors of pemphigus antibody binding to DSG3, primary screen, biochemical, bead-based, flow cytometry, scFv-GFP; Desmoglein-3 (Homo sapiens), P32926; DSG3-coupled beads, scFv-anti-DSG3-GFP binding; stronger effect = lower value; binding (percent of control), % at 10 µM; actives 0.48% (n = 310,000); AID 588358, 2011;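 active means binding more than 3 SD below its plate's average and above zero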;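 further: hits lower antibody fragment binding to DSG3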
MPTP block: mitochondrial permeability transition pore inhibitors, primary screen, biochemical, isolated mouse mitochondria, absorbance; Ca2+ swelling absorbance, 30 min; inhibition, % at 10 µM; actives 1.4% (n = 360,000);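 active means inhibition of 50% or more, scaled per plate between neutral and stimulator controls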;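 further: 0% = DMSO wells given calcium and 100% = 1 mM EGTA wells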
ADAM10 confirm: human ADAM10 inhibitors, confirmation, biochemical, QFRET, triplicate; AID 743208, 2013; ADAM10 QFRET peptide cleavage, EDANS fluorescence; inhibition, % at 6.95 µM; actives 1% (n = 2,100); shares compounds with ADAM10 inh;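 active means inhibition above about 20% chosen separately for each screening run, limit read from the data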;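 further: 0% = DMSO wells and 100% = marimastat wells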
ADAM17 ctr: ADAM17 inhibitors, counter-screen for ADAM10 exosite inhibitor project, biochemical, QFRET, high throughput. inhibition, % at 6.95 µM. ADAM17 QFRET peptide cleavage, EDANS fluorescence. actives 0.5% (n = 2,100). shares compounds with ADAM10 inh;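 active means mean triplicate inhibition above the solvent-only control wells' mean plus 3 SD, cut at about 12% in these data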;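 further: 0% = DMSO wells and 100% = marimastat wells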
Numbers without * were called inactive; i = inactive; . = no result given. Rows were chosen to be rich in hits. Some 4.7% of all compounds tested hit in one or more screens of this group.

SMILES	rCAG binder	ADAM10 inh	KLK7 zymogen act	ADAM17 inh	DSG3 Ab inh	MPTP block	ADAM10 confirm	ADAM17 ctr
Cc1ccc(Oc2ccc(-c3nc(N)nc(N)n3)cc2)cc1C	2	20*	0	5	108	0	2	1
O=C1CC(c2ccccc2Oc2cccc(Cl)c2)C(n2cncn2)C(=O)C1C1NCCc2ccccc21 (stereo not given)	13	23*	0	0	88	2	-1	-1
CCOc1ccc(C(=O)/C=C/Nc2ccc(S(=O)(=O)N=C(N)N)cc2)cc1	5	-11	-3	-4	100	2	.	.
Cc1cc(Br)c2c(c1)[C@](O)(c1cn(C)c3ccccc13)C(=O)N2C	1	3	1	3	.	-1	.	.
Nc1cc([N+](=O)[O-])cc2oc(-c3ccccc3)cc12	23	25*	-1	5	137	3	2	2
O=C(Nc1cccc(C(F)(F)F)c1)C1Cc2c(-c3ccccc3)ccnc2O1 (stereo not given)	-1	22*	0	7	.	2	5	1
CCN(CC(=O)Nc1c(F)cccc1F)C(=O)c1cc(C)nc2ccccc12	-6	-10	0	-4	95	-1	.	.
CCO[C@H]1OC(C(=O)NCc2ccccc2)=C[C@@H](c2ccc(C(F)(F)F)cc2)[C@@H]1CCCO	-7	22*	0	2	102	1	-1	0
CSCCC(NC(=O)OCc1ccccc1)C(=O)NC(Cc1c[nH]c2ccccc12)C(=O)O (stereo not given)	13	-7	0	-7	.	.	.	.
COCc1cc(N2CCNC[C@H]2C)ccc1N1CCS(=O)(=O)CC1	4	-5	0	-3	.	.	.	.
CCOC(=O)C1CCN(S(=O)(=O)c2ccccc2)CC1	-3	5	0	3	99	0	.	.
Nc1nc(Cl)nc2c1ncn2C1OCC(O)C(O)C1O (stereo not given)	5	-2	0	-3	.	-3	.	.
CCOc1ccc(C(=O)/C=C/c2ccccc2C(F)(F)F)cc1	-3	10	0	6	96	5	.	.
O=C(O)c1ccc(COc2ccccc2Cl)cc1	3	-8	1	-5	103	-1	.	.
Cn1c(O)c(/C=C2\C=Nc3ccccc32)sc1=Nc1ccc(C(=O)O)cc1	23	7	0	-6	109	2	.	.
CCN(CC)c1ccc(NC(=O)COc2ccccc2C)cc1S(=O)(=O)Nc1ccccc1OC	8	21*	0	8	96	1	11	3
CC(=O)O[C@@H]1C=C[C@@H](C#Cc2ccc(C(C)(C)C)cc2)O[C@@H]1COC(=O)NCc1ccccc1	9	-9	1	2	.	.	.	.
CCOC(=O)Nc1nc(C)c(C(=O)c2ccc(Cl)cc2)s1	6	-1	0	0	114	2	.	.
CCCCC(=O)N1CCCC(c2nc3c(nnn3Cc3cc(C)ccc3C)c(=O)[nH]2)C1 (stereo not given)	-4	88*	0	-3	97	-2	0	0
CC(C)[C@H](NS(=O)(=O)c1ccc(F)cc1F)C(=O)N1CCC[C@H]1C(=O)NCc1ccccc1	0	1	0	5	.	.	.	.
CN(Cc1ccc(Cl)c(Cl)c1)C(=O)CN1C(=O)NC2(CCCC2)C1=O	-7	-5	0	-3	96	0	.	.
CCOC(=O)C1=CCN(S(=O)(=O)c2ccc(Cl)cc2)C1c1ccc(Br)cc1 (stereo not given)	10	5	0	4	.	.	.	.
O[C@@H](Cc1ccccc1)[C@@H](/C=C/c1ccccc1)N(Cc1ccccc1)Cc1ccccc1	6	-1	0	-3	.	.	.	.
C#CCN(C[C@H]1[C@H](OC(=O)NCc2ccco2)[C@H](OC(=O)NCc2ccco2)C[C@H]2C(=O)N(c3ccccc3)C(=O)[C@@H]12)S(=O)(=O)c1ccc(C)cc1	18	21*	1	8	105	1	8	2
OCCCn1c(CCNc2nc(-c3ccc(F)cc3)cs2)nc2cc(C(F)(F)F)ccc21	7	21*	0	7	106	-1	5	1
SMILES	rCAG binder	ADAM10 inh	KLK7 zymogen act	ADAM17 inh	DSG3 Ab inh	MPTP block	ADAM10 confirm	ADAM17 ctr
COC(=O)C1=CNC=C(C(=O)OC)C1c1cccc(OC)c1	0	i	6	i	85	4	.	.
CCOc1ccc(OCCC(=O)OCC(=O)Nc2cc(S(=O)(=O)N3CCOCC3)ccc2C)cc1	3	68*	0	-3	102	1	0	0
O=C1c2[nH]nc(-c3ccccc3O)c2C(c2cccc(Cl)c2)N1Cc1ccco1 (stereo not given)	11	29*	0	7	109	39	4	1
C[C@H](CCC(=O)OCc1cn(CC(=O)c2ccc(O)cc2)nn1)C1CC[C@H]2[C@@H]3CC[C@@H]4C[C@H](O)CC[C@]4(C)[C@H]3C[C@H](O)[C@]12C (stereo not given in full)	16	30*	1	7	97	0	8	1
CC1(Cc2ccc(Cl)c(Cl)c2)C(=O)Nc2ccc(S(=O)(=O)NC3CCCCC3)cc21 (stereo not given)	4	20*	1	8	.	-2	13	3
CCN(c1ccc(OC)cc1)S(=O)(=O)N1CCCC(C(=O)NC(C)c2ccccc2)C1 (stereo not given)	-2	70*	0	-2	.	-2	4	1
CSc1nc2ccc(NS(=O)(=O)c3ccccc3F)cc2s1	5	-3	0	-2	99	0	.	.
CCOc1cc(/C=N/NC(=O)c2cccc([N+](=O)[O-])c2)ccc1OS(=O)(=O)c1ccccc1	14	28*	0	6	.	20	4	1
CN(CCCC1CCCC1)C(=O)c1cc(COc2ccc(F)cc2F)on1	-6	22*	0	1	108	-1	5	2
CC(=O)c1ccc(NC(=O)Nc2ccc(NS(=O)(=O)c3ccc(C)cc3)cc2)cc1	24	24*	0	7	93	7	6	1
CC(C)(CN1CCN(C(c2ccccc2)c2ccccc2)CC1)NS(=O)(=O)c1ccccc1	-3	7	-1	2	86	2	.	.
CC(=O)Nc1ccc(S(=O)(=O)NCCSCc2ccc(Cl)cc2Cl)cc1	11	22*	0	8	102	31	5	1
